Source: ChEMBL document CHEMBL3433997, “St. Jude Leishmania screening dataset” (2016)

Columns and labels:
Assay type in all cases: functional
[1] = target: Solute carrier family 2, facilitated glucose transporter member 1 (Homo sapiens) (UniProt P11166); experiment: ST_JUDE_LEISH: Cytotoxicity at 2uM final concentration against transgenic Leishmania Mexicana promastigotes LmGLUT1 that are glucose transport deficient and complemented with the human glucose transporter GLUT1. Activity is measured by DNA content using SYBR green in vitro
[2] = target: Hexose transporter 1 (Plasmodium falciparum) (UniProt O97467); experiment: ST_JUDE_LEISH: Cytotoxicity at 2uM final concentration against transgenic Leishmania Mexicana promastigotes LmPfHT that are glucose transport deficient and complemented with the Plasmodium falciparum hexose transporter. Activity is measured by DNA content using SYBR green in vitro
[3] = target: Glucose transporter (Leishmania mexicana) (UniProt O61059); experiment: ST_JUDE_LEISH: Cytotoxicity at 2uM final concentration against transgenic Leishmania Mexicana promastigotes LmGT2 that are glucose transport deficient and complemented with the L. Mexicana glucose transporter 2. Activity is measured by DNA content using SYBR green in vitro

Solute carrier family 2, facilitated glucose transporter member 1 (Homo sapiens), sequence (P11166 whole entry): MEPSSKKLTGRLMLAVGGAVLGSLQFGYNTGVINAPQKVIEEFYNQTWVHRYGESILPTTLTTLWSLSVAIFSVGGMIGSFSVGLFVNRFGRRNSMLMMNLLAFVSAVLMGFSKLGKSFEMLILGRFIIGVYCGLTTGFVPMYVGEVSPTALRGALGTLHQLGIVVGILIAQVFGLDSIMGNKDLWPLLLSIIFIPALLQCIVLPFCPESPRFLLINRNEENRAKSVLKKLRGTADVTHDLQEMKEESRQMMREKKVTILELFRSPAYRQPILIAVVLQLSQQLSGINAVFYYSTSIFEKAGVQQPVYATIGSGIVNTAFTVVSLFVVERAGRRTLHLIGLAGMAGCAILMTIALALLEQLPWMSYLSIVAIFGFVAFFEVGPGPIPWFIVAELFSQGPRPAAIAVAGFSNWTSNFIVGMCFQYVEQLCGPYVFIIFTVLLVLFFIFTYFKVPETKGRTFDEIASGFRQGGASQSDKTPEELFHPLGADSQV

| SMILES | inhibition [1] [%] | inhibition [2] [%] | inhibition [3] [%] |
| --- | --- | --- | --- |
| CC(Nc1ccc2c(c1)OCCO2)C(=O)Nc1cc(C(F)(F)F)ccc1N1CCOCC1 (centres undefined) | 7.38 | 8.1 | 6.63 |
| COc1cc2c(cc1OCCN1CCC(N3CCCCC3)CC1)N(C(=O)/C=C/c1ccccc1OC(F)(F)F)CC2 | 2.32 | 5.04 | 3.58 |
| CCCCCn1c(Sc2ccc(C#N)c([N+](=O)[O-])c2)nnc1-c1ccc(Cl)cc1 | 4.31 | 4.27 | 0.12 |
| COc1cc2c(cc1S(=O)(=O)c1ccc(NC(=O)c3ccc4ccccc4c3)cc1)CCN(C)CC2 | 1.64 | 0.19 | -0.44 |
| Cc1cccc2nc(-c3cccc(-c4cccc(NC(=O)CC5NC(=O)c6ccccc65)c4)c3)[nH]c12 (centres undefined) | 0.82 | 1.34 | 3.21 |
| CCCSc1nc2c(c(=O)n1CCc1ccccc1)C1(CCCC1)Cc1ccccc1-2 | -1.58 | 1.38 | 0.24 |
| O=C(Cc1ccc[n+]([O-])c1)Nc1cccc(-c2cccc(-c3nc4cc(C(F)(F)F)ccc4[nH]3)c2)c1 | 2.28 | -0.06 | 5.03 |
| COc1cccc(-c2ccc(O)c(CNCCc3cccc(F)c3)c2)n1 | -0.7 | 3.14 | 2 |
| CC1CN(Cc2ccc(C#N)cc2)CCN1c1ccc(NC(=O)c2cccs2)cc1 (centres undefined) | 8.47 | 8.63 | 8.98 |
| CC(C)(C)c1ccc(CN2CCC(NC(=O)c3ccc(-c4ccccc4Cl)s3)CC2)cc1 | 10.1 | 7.04 | 3.18 |
| CCCN1CCN(Cc2ccc(C(=O)Nc3ccc(Cl)cc3)cc2)CC1 | 5.31 | 4.24 | 4.34 |
| COc1ccc2ncc(F)c(CCN3CCC(NCc4cc(F)c5c(c4)OCCO5)CC3)c2n1 | 14.4 | 20.5 | 17.9 |
| NC1CCCN(Cc2ccc(-c3ccc(-c4nc5cc(F)ccc5[nH]4)s3)cc2)C1 (centres undefined) | 2.77 | 3.22 | 3.45 |
| CN1CCN(CCCCNc2c3ccccc3nc3ccccc23)CC1 | 23 | 11.7 | 14.6 |
| CCc1c(CCNCCCCCCNC(C)Cc2ccc3c(c2CC)OCO3)ccc(OC)c1OC (centres undefined) | 4.49 | 3.47 | 1.99 |
| O=C(Nc1cc(Oc2ccc(O)cc2)cc([N+](=O)[O-])c1)c1cc(-c2ccc(F)cc2)no1 | 2.24 | -1.36 | 1.6 |
| Cc1cc(C)cc(OCC(O)CN(Cc2cc(Cl)cc(Cl)c2)C(=O)Nc2ccccc2Cl)c1 (centres undefined) | 2.01 | 1.42 | -7.19 |

| SMILES | inhibition [1] [%] | inhibition [2] [%] | inhibition [3] [%] |
| --- | --- | --- | --- |
| CN1CC[C@@H](Oc2cc(Nc3nc(-c4ccc(C#N)cc4)cs3)ccc2Cl)C1 | 5.3 | 5.47 | 4.06 |
| CC(C)CNCc1ccc(-c2ccccc2CNC2CCN(Cc3ccccc3)CC2)cc1 | 7.04 | 7.66 | 5.95 |
| Cc1ccc(C(=O)Nc2cccc(CN3CCCN(Cc4ccc(O)cc4)CC3)c2)s1 | -2.38 | 0.41 | 2.88 |
| COc1ccc2ncc(F)c(CCN3CCC4(CC3)COC(c3cc5c(cn3)OCCO5)=N4)c2n1 | 10.3 | 7.42 | -0.24 |
| Cc1c(-c2cccc(CNCCc3ccc(Cl)cc3)c2)cnc(N)c1C | -3.87 | -2.81 | -1.41 |
| CCCCCCNC(=O)c1nn(CCN2CCC(N3CCCC3)CC2)cc1-c1ccc(Cl)c(Cl)c1 | 0.97 | 1.84 | 1.8 |
| O=C(/C=C/c1ccc(Cl)c(Cl)c1)NCCCCCN1CCC(c2c[nH]c3c(-c4ccccc4)cccc23)CC1 | 0.48 | 4.3 | 3.07 |
| COc1c(C2CCN(CCCCNC(=O)c3cc(-c4ccc(Cl)cc4)sc3C)CC2)ccc2c1CCCC2 | 0.21 | 2.22 | -2.53 |
| CCN(CC)CCNC(=O)c1ccc(NC(=O)c2cn(-c3ccccc3)nc2-c2cccs2)cc1 | 5.46 | 4.01 | 6.19 |
| O=C(Nc1cccc(CN2CCCN(Cc3ccccc3)CC2)c1)c1ccc(Cl)c(Cl)c1 | 4.45 | 3.88 | -5.96 |
| Cc1[nH]c(C)c(-c2ccc(-c3cc(C(F)(F)F)cc(C(F)(F)F)c3)nc2)c(=O)c1Br | 4.9 | 5.44 | 5.42 |
| O=[N+]([O-])c1ccc(/C=N/O)nc1 | 88.1 | 91.2 | 84.6 |
| OCC1CCN(Cc2cccc(-c3ccc(-c4nc5cc(F)ccc5[nH]4)cc3)c2)CC1 | 0 | -0.04 | 0.27 |
| COc1ccc2nccc(NCC3(O)CCC(NCc4ccc5c(n4)NC(=O)CS5)CC3)c2n1 (centres undefined) | 4.33 | 3.51 | 4.28 |
| NCCCCc1c(-c2ccc(Cl)c(Cl)c2)[nH]c2ccc(Cl)cc12 | -2.7 | -1.68 | -3.34 |
| COc1c(C2=CCN(CCCCNC(=O)c3ccc(-c4ccc(C#N)cc4)cc3)CC2)ccc2c1CCCC2 | 0.4 | -0.52 | 0.06 |
